# Screens from PubChem.
# An excerpt weighted towards active compounds, which were near 19% of everything screened.
# IL1B secr inh – inflammasome signaling inhibition, IL-1 beta readout; THP-1 LPS/ATP IL-1B secretion, AlphaLISA, 16 h; hits give low values; AID 743279; activity change, % at 57.5 µM; 4.7% of 360,000 active; in the data active means activity change below about -50%; inconclusive means mostly about -30% to -49%
#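 Secreted IL-1B measured by AlphaLISA bead assay after 16 h compound exposure of THP-1 cells; compounds (final up to 57.5 uM) added 1 h before LPS (250 ng/mL) and ATP (1.25 mM) stimulation; lower signal means less secretion.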
# Giardia killer – kills Giardia lamblia | Giardia lamblia trophozoite viability | activity change, % at 7.66 µM, hits read low | 0.15% of 340,000 active | AID 540267; in the data active means activity change below about -80%; inconclusive means between about -30% and that limit;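 further: parasites exposed to compound for two days anaerobically before the ATP read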
#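 Luminescent ATP signal served as the viability read-out, measured 15-30 min after adding ATP detection reagent to trophozoites that had been incubated with compounds for 48 hrs at 37 deg C anaerobically at 100 cells/well.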
# DT40 TDP1 no CPT – qHTS for Inhibitors of human tyrosyl-DNA phosphodiesterase 1 (TDP1): qHTS in cells in absence of CPT; 15% of 420,000 active; Potency, µM (doses to about 46.2 µM), without a hit: at the highest dose activity change, negative = growth inhibition, hits mostly inhibitors; DT40 Tdp1-/- hTDP1 cells, no CPT, ATP luminescence, 48 h; further: potency means the concentration at half of the fitted maximal effect; nearly all actives have a fitted effect of over 55% in size
#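 Luminescent ATP content (CellTiter-Glo) served as the growth readout. Knockout chicken DT40 cells expressing human TDP1 were exposed to compounds without camptothecin for a minimum 48 hr at 37 °C.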
# TDP1 inh – TDP1 (human) enzyme inhibition; Q9NUW8; recombinant TDP1, AlphaScreen DNA substrate cleavage; Potency, µM (top dose mostly 130 µM), inactives show at the highest dose activity change, negative = inhibition, most hits filed as inhibitors; 0.28% of 350,000 active; AID 485290; further: potency means the concentration at half of the fitted maximal effect; nearly all actives have a fitted effect of over 40% in size
# Target sequence (Q9NUW8 whole entry, looked up): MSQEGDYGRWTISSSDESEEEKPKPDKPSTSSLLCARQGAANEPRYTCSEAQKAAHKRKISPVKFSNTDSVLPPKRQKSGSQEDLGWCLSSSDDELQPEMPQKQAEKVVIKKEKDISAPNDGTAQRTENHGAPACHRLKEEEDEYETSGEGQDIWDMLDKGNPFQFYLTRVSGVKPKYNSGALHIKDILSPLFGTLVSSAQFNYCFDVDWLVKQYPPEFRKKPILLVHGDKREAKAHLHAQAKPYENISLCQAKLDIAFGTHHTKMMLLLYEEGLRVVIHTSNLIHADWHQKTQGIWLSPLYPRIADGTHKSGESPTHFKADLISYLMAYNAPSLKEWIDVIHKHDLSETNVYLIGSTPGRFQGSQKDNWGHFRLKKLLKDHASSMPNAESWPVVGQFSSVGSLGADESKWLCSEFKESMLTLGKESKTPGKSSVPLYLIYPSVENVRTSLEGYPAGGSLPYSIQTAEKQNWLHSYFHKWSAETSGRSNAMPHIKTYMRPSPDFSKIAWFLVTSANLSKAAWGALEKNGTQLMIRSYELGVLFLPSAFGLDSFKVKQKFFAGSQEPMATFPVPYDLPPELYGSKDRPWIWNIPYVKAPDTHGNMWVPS
#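 Enzyme-compound mixtures sat 15 min at room temperature, followed by a 5 min reaction with 15 nM final substrate and 10 min with AlphaScreen beads. Recombinant human Tdp1 was used at 1 nM final.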
# ELG1 DNA repair – blocks ELG1-dependent DNA repair in HEK293T cells; 2.3% of 330,000 active; Potency, µM (highest dose often 46.1 µM), without a hit: top-dose activity change, negative = inhibition, hits mostly inhibitors; HEK293T ELG1-luciferase reporter, luminescence, 16 h; DNA damage induced by 5-fluorouridine; further: potency means the concentration at half of the fitted maximal effect; nearly all actives have a fitted effect of over 55% in size
#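 Quantitative HTS, concentration-response format. 2,000 cells/well co-treated with 5-fluorouridine and compound, 16 hr in 5% CO2 at 37 °C; ONE-Glo luminescence read after 30 min.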
# TDP1 cell CPT – growth inhibition of DT40 Tdp1-/-;hTDP1 cells with camptothecin (screen for TDP1 inhibitors); AID 686979; Potency, µM (top dose mostly 46.2 µM), inactives show at the top dose activity change, negative = growth inhibition, actives largely listed as inhibitors; 12% of 420,000 active; chicken DT40 Tdp1-/-;hTDP1 cells + 20 nM CPT, ATP luminescence, 48 h; further: potency means the concentration at half of the fitted maximal effect; nearly all actives have a fitted effect of over 55% in size
#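 Chicken DT40 Tdp1-/- cells complemented with human TDP1, 400 cells/well, exposed to compounds plus 20 nM camptothecin for at least 48 h at 37 C; viability read as ATP content by CellTiter-Glo luminescence.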
# Numbers without * were called inactive; u = inconclusive; x = no result shown; [ ] = another dose, or the depositor's remark. Unless noted, the call rests on the fitted dose curve; in most records, active means well fitted curve in the direction sought with a large enough effect; inconclusive means small, poorly fitted or top-dose-only effect, or another doubt; inactive means no such curve, though single readings can be large; an effect the other way counts as inactive or inconclusive. On the % scale 0 is the no-effect control and ±100 the full control effect.
SMILES,IL1B secr inh,Giardia killer,DT40 TDP1 no CPT,TDP1 inh,ELG1 DNA repair,TDP1 cell CPT
CN1/C(=C\C(=O)Nc2ccc(Br)cc2)C(C)(C)c2ccccc21,-2,22,-9%,5%,1%,u
O=C(NC1CCCC1)c1ccc(CSc2nc3cccnc3n2Cc2ccccc2)cc1,x,x,16µM*,-5%,x,u
CC(=O)c1cccc(Nc2nc(-c3cccnc3)cs2)c1,-88*,1,u,x,u,u
COC(=O)c1c(OCc2cccnc2)cc(=O)n2c1CCN(C(=O)c1ccc(OC)c(F)c1)CC2,x,x,-14%,x,x,8%
CCN1CCN(C(=O)c2ccc3c(c2)N(Cc2cccc(Cl)c2)C(=O)c2ccccc2S3=O)CC1 (configuration not stated),x,x,21µM*,-1%,x,u
CCOC(=O)c1c2n(c3c(NCc4ccccc4)ncnc13)CCCC2,-26,-1,21µM*,4%,u,u
Cc1nc2cnc(Oc3cccc(Cl)c3)nc2n(CCc2ccccc2)c1=O,x,x,u,x,x,-18%
O=C(CSc1nc2c([nH]c3ccccc32)c(=O)n1-c1ccccc1)N1CCCCCC1,x,x,-24%,-14%,x,u
Cc1ccnc(NC(=O)c2cccc(NC(=O)c3ccc(Cl)cc3)c2)c1,-8,8,21µM*,x,x,u
COc1ccc(-n2nc(C(=O)N3CCCCC3C)c3c4ccccc4n(C)c3c2=O)cc1Cl (configuration not stated),x,x,u,0%,x,u
N#CC1=C(N)C(C#N)(C#N)C2(C(=O)Nc3ccccc32)C2CCCC=C12 (configuration not stated),-53*,4,-26%,8%,2%,-20%
Oc1cccc2ccc(/C=C/c3c(F)cccc3Cl)nc12,17,-2,u,-8%,u,u
O=[N+]([O-])c1ccc(Cl)c(-c2ccc(/C=N/c3c(-c4ccco4)nc4ccccn34)o2)c1,2,1,u,2%,1%,-28%
CCC/C=C/c1ccc(CN2C(C(C)C)C(=O)N(Cc3cn(CCC4OCCO4)nn3)CCS2(=O)=O)cc1 (configuration not stated),-12,x,13µM*,x,x,u
COc1cc(C(=O)NCC(c2cccnc2)N2CCc3ccccc3C2)cc(OC)c1OC (configuration not stated),x,x,u,-1%,x,u
NS(=O)(=O)OCC(Cc1ccccc1)N1C(=O)c2ccccc2C1=O (configuration not stated),14,-9,-21%,x,-2%,u
CCOc1cc(/C=C/c2ccc3cccc([N+](=O)[O-])c3n2)ccc1OCC(=O)N(C)C,0,-19,u,5%,16µM*,23µM*
CCCS(=O)(=O)c1c(S(=O)(=O)CCC)c2ccc(C(C)=O)cn2c1C(=O)OC,-136*,-12,-7%,3%,4%,u
COc1ccccc1N(C)S(=O)(=O)c1ccc(C(=O)N(C)Cc2cccc(OC)c2OC)cc1,-6,x,21µM*,x,x,u
O=C1COc2cc(S(=O)(=O)CCC(=O)N3CCN(c4ccccc4)CC3)c(Cl)cc2N1,x,x,x,3%,x,x
CCCc1cc(=O)oc2cc(OCC(=O)NCCCN3CCCC3=O)ccc12,-2,16,10%,0%,18%,-8%
Cc1ccc(CNC(=O)c2cc(S(=O)(=O)N3CCCC3)cn2C)cc1,2,30,-6%,x,2%,-20%
CN(C)/C=C/C(=O)c1ccc(F)cc1F,10,-5,-15%,4%,6%,-4%
COc1ccc(Nc2cc(C(=O)NCc3ccccn3)c3ccccc3n2)c(OC)c1,x,x,x,7%,u,x
